FLuc modulator – counter-screen for miR-21 project: firefly luciferase inhibitors or activators | Potency, µM (doses to about 57.5 µM), inactives show at the highest dose activity change, negative = inhibition, hits mostly inhibitors | 6.9% of 360,000 active | P08659 | purified FLuc, Km substrates, luminescence inhibition | AID 588342;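 note: plate controls were vehicle for no effect and reference inhibitor for full effect; nearly all actives have a fitted effect of over 55% in size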
Target sequence (P08659 whole entry, looked up): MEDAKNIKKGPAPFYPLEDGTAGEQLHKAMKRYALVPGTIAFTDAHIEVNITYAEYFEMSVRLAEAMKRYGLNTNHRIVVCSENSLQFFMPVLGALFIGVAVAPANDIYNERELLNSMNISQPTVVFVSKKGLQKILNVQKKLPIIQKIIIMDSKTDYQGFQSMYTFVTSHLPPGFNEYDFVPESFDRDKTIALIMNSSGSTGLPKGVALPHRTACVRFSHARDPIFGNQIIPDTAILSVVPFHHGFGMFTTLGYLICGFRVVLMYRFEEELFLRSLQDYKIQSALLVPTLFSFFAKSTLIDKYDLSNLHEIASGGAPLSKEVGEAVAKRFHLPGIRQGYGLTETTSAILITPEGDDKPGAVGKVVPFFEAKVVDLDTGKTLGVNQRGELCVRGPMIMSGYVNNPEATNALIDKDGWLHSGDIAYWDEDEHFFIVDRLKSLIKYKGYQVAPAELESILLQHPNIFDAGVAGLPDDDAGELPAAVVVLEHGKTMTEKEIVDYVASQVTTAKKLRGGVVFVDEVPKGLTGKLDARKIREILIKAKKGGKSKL
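Purified P. pyralis luciferase (10nM final) with 10uM D-luciferin and 10uM ATP (Km levels) in 50mM Tris acetate pH 7.5, 10mM Mg acetate, 0.01% Tween-20, 0.05% BSA; qHTS 6-point titration, ~60 µM downward; luminescence read.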
SMN2 splice up – enhancers of SMN2 splice variant expression. 2.8% of 210,000 active. Potency, µM (doses to about 46.1 µM), inactives show at the highest dose activity change, positive = activation, usual class: activators. HEK293 SMN2-luciferase splicing reporter, luminescence, 30-36 h; note: % of control where 0% means no effect; nearly all actives have a fitted effect of over 55% in size
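qHTS luciferase splicing reporter: luminescence rises when SMN2 exon 7 is included in transfected HEK293 cells. Compound exposure lasted 30-36 h at 37C, with 4.5 mM final sodium butyrate as control, followed by a ONE-Glo read.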
ELG1 genotoxic – induces genotoxicity in HEK293T cells with luciferase-tagged ELG1. Potency, µM (doses to about 46 µM), for inactives: top-dose activity change, positive = activation, actives largely listed as activators. HEK293T ELG1-luciferase reporter, luminescence, 16 h. 1.3% of 330,000 active; note: % of control where 0% means no effect; nearly all actives have a fitted effect of over 60% in size
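ELG1-luciferase HEK293T cells, 2,000/well; compound pinned in; 16 hr, 37 °C, 5% CO2; ONE-Glo, 30 min RT; luminescence on CCD imager.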
KinaseGlo FLuc – Kinase-Glo luciferase inhibition (counter-screen) | 0.28% of 200,000 active | Kinase-Glo luciferase, ATP luminescence, 8 min | AID 1379 | Q27757 | Potency, µM (highest dose often 38.3 µM), without a hit: at the highest dose activity change, negative = inhibition, usual class: inhibitors; note: % is set by controls: 0 for no effect and ±100 for the full control effect; nearly all actives have a fitted effect of over 60% in size
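Recombinant Kinase-Glo luciferase, 10 uM ATP (linear range), luciferin; imidazole pH 7.2 / KCl / MgCl2 / Tween / BSA buffer; 8 min RT; luminescence.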
Rab9 promoter act – Rab9 promoter activation; Huh7 Rab9 promoter-luciferase reporter, luminescence, 24 h; Potency, µM (series often up to 9.22 µM), without a hit: at the highest dose activation, negative = inhibition, hits mostly activators; 2.8% of 320,000 active; note: % of control where 0% means no effect; nearly all actives have a fitted effect of over 60% in size
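Huh7 cells stably carrying Rab9 promoter–luciferase reporter, plated 1500 cells/well, compound added after 2 h and incubated 24 h at 37 °C; luciferase luminescence then read after 10 min with detection reagent.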
NPC1 promoter act – activates the NPC1 promoter; Huh7 NPC1 promoter luciferase reporter, 24 h; Potency, µM (highest dose often 9.22 µM), for the others: top-dose activation, actives largely listed as activators; 2.4% of 320,000 active; note: % of control where 0% means no effect; nearly all actives have a fitted effect of over 60% in size
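In 1536-well qHTS, Huh7 cells harboring an NPC1 promoter–luciferase construct received compound for 24 h; activation was quantified by luminescence following luciferase reagent addition.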
Starred values were filed as active, the others as inactive; ? = inconclusive; nt = no result given; [ ] = remark or other dose. Hits are enriched below; roughly 7.3% of the tested compounds scored in any of these assays. Calls come from the whole dose curve; as a rule, active = well fitted curve in the direction sought with a large enough effect; inconclusive = small, poorly fitted or top-dose-only effect, or another doubt; inactive = no such curve, though single readings can be large; an effect the other way counts as inactive or inconclusive. Potency is the fitted concentration of half-maximal effect.

SMILES	FLuc modulator	SMN2 splice up	ELG1 genotoxic	KinaseGlo FLuc	Rab9 promoter act	NPC1 promoter act
CC(C)C(=O)c1cc2c(cc1NC(=O)c1ccccc1F)OCCO2	3.7%	nt	nt	nt	nt	nt
N#Cc1cccc(-c2csc(N3CCC(C(N)=O)CC3)n2)c1	-16.6%	nt	nt	nt	nt	nt
O=S(=O)(Nc1cccc(-c2ccc(N3CCOCC3)nn2)c1)c1cc(C(F)(F)F)ccc1Cl	5.36µM*	nt	nt	nt	nt	nt
CCN1/C(=C2\C(=O)N(C)C(=S)N2C)C=Cc2cc(OC)ccc21	?	-12.0%	3.6%	-19.1%	0.6%	-3.5%
O=C(Nc1nnc(C2CCCCC2)s1)c1cccs1	4.78µM*	14.1µM*	?	0.0%	2.82µM*	2.24µM*
CCC1CCCCN1C(=O)CCCOc1ccccc1 (stereo not given)	19µM*	-2.0%	13µM*	-0.7%	?	?
Brc1ccc(CSc2ncn[nH]2)cc1	-4.7%	4.1%	1.5%	-4.1%	11.1%	-0.1%
Cc1cccc(C)c1NC(=O)/C(C#N)=C/c1cccs1	0.3%	-5.6%	1.6%	-0.5%	14.8%	-7.6%
Cc1ccc2c(Sc3ccccc3)c(C(=O)NCc3ccccc3F)[nH]c2c1	-4.7%	nt	nt	nt	nt	nt
Cc1ccc(C(=O)N/N=C/c2c[nH]c3ccccc23)o1	23.9µM*	nt	?	nt	25.5%	17.8%
CCCCCn1cc2c(c1-c1ccc(Cl)cc1)c(=O)n(C)c(=O)n2C	-5.4%	8.8%	nt	nt	nt	nt
COc1ccccc1CNc1ncnc2c1c(-c1ccccc1)cn2-c1cccc(C)c1	-3.5%	nt	nt	nt	nt	nt
CCOc1ccc2nc(NC(=O)CS(=O)(=O)c3ccccc3)sc2c1	12µM*	6.3%	20.8%	-3.2%	1.0%	-1.3%
CCOc1ccc(-c2ccc(SCC(=O)Nc3nnc(CC)s3)nn2)cc1	0.601µM*	11.2µM*	?	-0.1%	?	?
Cc1cc(C)cc(N=Cc2c(O)c3ccccc3oc2=O)c1	-11.0%	-9.0%	4.2%	-0.1%	2.7%	-6.5%
O=C(Cc1cccs1)Nc1ccc(-c2nc3ccccc3[nH]2)cc1	1.51µM*	17.8µM*	?	-18.1%	1.58µM*	1.78µM*
CCCCOC(=O)c1ccc(NC(=O)c2cc(=O)c3ccccc3o2)cc1	0.0%	4.0%	nt	nt	nt	nt
CCC1CCC(C(=O)NC(C(=O)Nc2ccc3c(c2)OCCO3)C(C)C)CC1 (stereo not given)	?	10.6%	16.4µM*	-2.1%	22.8%	14.8%
COc1ccc2c(c1)Cc1sc(NC(=O)c3ccco3)nc1-2	3.38µM*	11.2µM*	12.8%	-2.6%	1.78µM*	2µM*
Cc1cc(C)c2c(=O)n(CC(=O)NCCCN3CCN(c4ccccc4F)CC3)sc2n1	?	2.8%	1.9%	11.2µM*	-0.3%	-1.0%
CC(C)(C)c1ccc(/C=C(\C#N)C(=O)Nc2ccccn2)cc1	8.49µM*	nt	-4.6%	nt	-2.0%	2.0%
c1ccc2c(Nc3nnc(-c4ccncc4)s3)cccc2c1	5.36µM*	?	17.8%	-13.1%	?	?
CC1(C)C2CC=C(/C=N/NC(=O)c3ccccc3O)C1C2 (stereo not given)	7.57µM*	-15.3%	-0.4%	2.2%	-2.8%	-0.7%
CC1CCN(c2ncnc3c2cnn3-c2ccc(F)cc2)CC1	3.01µM*	nt	nt	nt	nt	nt
COC(=O)CSc1nnc(NC(=O)c2ccc3c(c2)OCO3)s1	0.536µM*	nt	14.6µM*	nt	?	26.5%
SMILES	FLuc modulator	SMN2 splice up	ELG1 genotoxic	KinaseGlo FLuc	Rab9 promoter act	NPC1 promoter act
CCOC(=O)Nc1ccc2c(CN(C)Cc3ccc(F)cc3)cc(=O)oc2c1	1.4%	nt	7.7%	nt	2.7%	-1.0%
Cc1c(/C(O)=C2\C(=O)C(=O)N(CCN(C)C)C2c2ccccc2)cnn1-c1ccccc1 (stereo not given)	16.9µM*	nt	?	nt	20.6%	19.4%
CCCCNc1nc(C)nc2c1nc(C)n2CCC	nt	-6.6%	nt	-1.6%	nt	nt
CC(C)n1cnc2cc(NC(=O)c3ccco3)ccc21	10.7µM*	nt	?	nt	1.78µM*	1.12µM*
O=C(Nn1c(SCc2cccc([N+](=O)[O-])c2)nc2ccccc2c1=O)c1ccccc1	?	?	14.4%	-6.4%	19.9%	-2.2%
COc1cccc(/C=N/NC(=O)COc2cccc3cccnc23)c1O	12µM*	-22.8%	2.5%	-2.0%	-25.3%	-8.2%
Cc1nc(-c2ccc3c(c2)OCCO3)cs1	21.3µM*	?	?	-6.7%	3.16µM*	2.82µM*
O=C(Nc1ccc(N2CCOCC2)c(Cl)c1)c1cccnc1Cl	-15.2%	12.6%	1.4%	0.8%	7.3%	-0.5%
CCCCNC(=O)c1nn(-c2ccc(C)cc2)c(=O)n(C)c1=O	-1.1%	nt	nt	nt	nt	nt
Cc1cccc2c1N(Cc1ccccc1OCCC(C)C)C(=O)C2=O	-2.1%	?	nt	nt	nt	nt
CCCCc1nc2c(c3c1C[C@H](C)OC3)CN(S(=O)(=O)c1ccc(C)cc1)CC2	nt	-9.6%[9.22 µM]	nt	-6.2%[7.66 µM]	nt	nt
Cc1ccc2nc(-c3ccc(NC(=O)CSc4ccccc4)cc3)[nH]c2c1	?	3.55µM*	?	3.1%	2.51µM*	1.58µM*
Cc1c(C(=O)N2CCc3ccccc3C2)sc2nc(-c3ccccc3)cn12	?	2.2%	-13.1%	-2.7%	-0.2%	-3.8%
